For one test, the system named is THRa:RXRa (NR concentration 90 nM, RXRa partner concentration 90 nM). As to the kind of experiment: PBM binding z-score (relative to random genomic background probes); higher = stronger binding; sequences stand for … in GC…GCGATTGACAGCGTAGAATGAAGG
The procedure, abridged: (§1)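 On custom Agilent 4×180K arrays, double-stranded probes with 34-nt variable regions carried direct-repeat seeds, single-nucleotide variants, half-site ablations or random human genomic background. Ligand-free nuclear receptor dimers were applied for 1 h, and binding was read with antibodies against each partner (one per run). Binding z-scores come from regression-normalized fluorescence, with the random background probes as reference.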
Take CCTGCTAGGGCAATGGTCAGCTAAAGCAGCTCGC: the PBM binding z-score was -0.164.

Take ATCGAAAGGTCGTGAGGTGAGTCTACAGAAAGGC: the PBM binding z-score stood at 3.48.

For the sequence CCTAGCACGCCAGGGTCACTCAAGCATTTCGCTT, the PBM binding z-score is 2.76.

The sequence TCATATAAGTAAAAGGTGAAAGTCGGTGTGGTAA gave a PBM binding z-score of 1.46.

On to AGTCAAAGTTCATCTAGGCAACGTAAGATATGCT, for which the PBM binding z-score turned out to be 2.22.

Regarding ACTATTAGTTGACTTAGGGCAACCCATACGACGC, the PBM binding z-score was determined as 1.55.

Take CCTCGGTGGACAACAGGAGGTCAGAGCTGCCAGA: the PBM binding z-score came to 1.97.

Regarding CGAACTAGGTCAGGGACAGTGAATCTCCGCACGC, the PBM binding z-score is 2.23.

The sequence TCGAGTAGGTTAGACGGGGCATTCAGCCAACATA displayed a PBM binding z-score of 0.812.

Sequence CCTTACGGGTCACCGACAGGTTATAGCATTTGGA showed a PBM binding z-score of 3.23.

GCTGCTAGGTCAACTGATGTTCAGCTAAAGCTCG returned a PBM binding z-score of 2.89.

Regarding TCTTATAGGTAAAAGGTGAAAGTCGGTGTGGTAA, the PBM binding z-score worked out at 1.8.

Take ACTAGCAGGCCAAGTCTGGGTCACTCAAACAAAG: the PBM binding z-score is 2.35.

The sequence ATCTCTAGGAAAAGATAGTTCAGTGAATGCAAAT gave a PBM binding z-score of 0.206.

As to ACTAGCAGGCCAAGTTTGGGTCACTCAGACAAAG, the PBM binding z-score came out at 2.33.

Turning to AACTCTAGGTAAAGATAGTTCAGTGAATGCAAAT, the PBM binding z-score turned out to be 0.754.

On to GCTAGCAGGCCATTTGGTTCACTCAATGACGGGC, for which the PBM binding z-score is -0.195.

Sequence ATCGAAAGGCCGACGAGGTGAGTATACACCGTTT had a PBM binding z-score of 1.5.

For the sequence TCTGTTAGTTGAAGGGCAACCGACGAGTCCGTTT, the PBM binding z-score worked out at 0.412.

CCTACTGGGCCACGAAACGTCATTGATTCAGTGA registered a PBM binding z-score of -0.288.

As for TCGAGTAGGTTAGGGGCATGCAGAATGGCGTCGA, the PBM binding z-score was 0.973.

The sequence CCTACTGGGCCAAAGCTCATTGATTCCAATGCTC gave a PBM binding z-score of -0.58.

With TCTTGTAGAGCAACAGGAGGTTAAGAAAGATCGA, the PBM binding z-score was 0.705.

On to TCTTGTAGATCAAGCAGGTTAAGGAAGCCTGAGT, for which the PBM binding z-score came out at 0.262.

Sequence CCTAGCAGGCCAATCTGGGTCACTAAAGGCTTGA came in with a PBM binding z-score of 3.4.

Regarding CCTTACGGGTCACTCCAGATTATAGCATCGGAGT, the PBM binding z-score stood at 2.65.

With CGTCCAAGGTCAAGGTCAGTTAAAGAGACTCGAA, the PBM binding z-score was 4.4.

With CCTGCTGGGCCAAGGTCATTGATCAGTCAAAGCA, the PBM binding z-score was 3.49.

In turn, TCGAGTAGGTTACCAATGGGGCAGTCAGCTTTCT displayed a PBM binding z-score of -0.0981.

With AGTCTAAGTTCACTAGGTAACGTAAGATTCAGCT, the PBM binding z-score was 2.27.

CAAACTAGGTGACGAAAGGTCAAAGTCGAATGAC showed a PBM binding z-score of 4.22.

As for CCTTGTTGGTCAGGAGGTCACACACCGGATATGA, the PBM binding z-score was 3.33.

Regarding ATCTCTAGGTAACAAGTCCAGTGAAAGAGAGGAC, the PBM binding z-score was 0.997.

As for GCTAGTTGGTCAGTAAAAGGTCACACATCGGTCG, the PBM binding z-score was determined as 3.54.

In turn, GGAACGAGGGCGTTCGAGTTGATAGCATGGCGAT gave a PBM binding z-score of 2.16.

For the sequence CTACCAAGGTGAACAACGTCGTTGATTACTATTC, the PBM binding z-score is 1.79.

CGAACTAGGTCAGAACAGGACAGTGGAGGATGAT: the PBM binding z-score is 3.33.

With GCTGCTAGGTCTACTGATGGTCAGCTAAAGCTCG, the PBM binding z-score was -0.635.

Sequence CAAACTAGGTCATGGTCAAAGTCGGTTTGTGCCA showed a PBM binding z-score of 3.04.

Consider ATCGAAAGGCCGTGAGGTGAGTATACAGAAAGGC, for which the PBM binding z-score was 1.93.

The subject of the next test is THRa homodimer (NR concentration 90 nM). The test is described as above. An outline of the steps:
as §1
CCTGCTAGGGCAATGGTCAGCTAAAGCAGCTCGC registered a PBM binding z-score of -0.86.

Take ATCGAAAGGTCGTGAGGTGAGTCTACAGAAAGGC: the PBM binding z-score turned out to be 1.43.

For the sequence CCTAGCACGCCAGGGTCACTCAAGCATTTCGCTT, the PBM binding z-score is 1.12.

In turn, TCATATAAGTAAAAGGTGAAAGTCGGTGTGGTAA came in with a PBM binding z-score of 0.55.

For the sequence AGTCAAAGTTCATCTAGGCAACGTAAGATATGCT, the PBM binding z-score is -0.142.

Sequence ACTATTAGTTGACTTAGGGCAACCCATACGACGC gave a PBM binding z-score of 0.725.

Sequence CCTCGGTGGACAACAGGAGGTCAGAGCTGCCAGA showed a PBM binding z-score of 0.341.

Consider CGAACTAGGTCAGGGACAGTGAATCTCCGCACGC, for which the PBM binding z-score is 1.07.

In turn, TCGAGTAGGTTAGACGGGGCATTCAGCCAACATA returned a PBM binding z-score of -0.51.

In the case of CCTTACGGGTCACCGACAGGTTATAGCATTTGGA, the PBM binding z-score is 0.772.

In turn, GCTGCTAGGTCAACTGATGTTCAGCTAAAGCTCG gave a PBM binding z-score of 1.02.

With TCTTATAGGTAAAAGGTGAAAGTCGGTGTGGTAA, the PBM binding z-score was 0.525.

In turn, ACTAGCAGGCCAAGTCTGGGTCACTCAAACAAAG displayed a PBM binding z-score of 0.768.

The sequence ATCTCTAGGAAAAGATAGTTCAGTGAATGCAAAT gave a PBM binding z-score of -0.344.

ACTAGCAGGCCAAGTTTGGGTCACTCAGACAAAG displayed a PBM binding z-score of 0.94.

As to AACTCTAGGTAAAGATAGTTCAGTGAATGCAAAT, the PBM binding z-score is -0.108.

As to GCTAGCAGGCCATTTGGTTCACTCAATGACGGGC, the PBM binding z-score was -0.949.

Consider ATCGAAAGGCCGACGAGGTGAGTATACACCGTTT, for which the PBM binding z-score was determined as 0.378.

TCTGTTAGTTGAAGGGCAACCGACGAGTCCGTTT gave a PBM binding z-score of 0.0955.

Regarding CCTACTGGGCCACGAAACGTCATTGATTCAGTGA, the PBM binding z-score was -0.682.

Regarding TCGAGTAGGTTAGGGGCATGCAGAATGGCGTCGA, the PBM binding z-score stood at 0.12.

CCTACTGGGCCAAAGCTCATTGATTCCAATGCTC had a PBM binding z-score of -0.358.

As for TCTTGTAGAGCAACAGGAGGTTAAGAAAGATCGA, the PBM binding z-score was -0.732.

For the sequence TCTTGTAGATCAAGCAGGTTAAGGAAGCCTGAGT, the PBM binding z-score was -0.359.

The sequence CCTAGCAGGCCAATCTGGGTCACTAAAGGCTTGA yielded a PBM binding z-score of 0.446.

On to CCTTACGGGTCACTCCAGATTATAGCATCGGAGT, for which the PBM binding z-score was found to be 0.098.

CGTCCAAGGTCAAGGTCAGTTAAAGAGACTCGAA gave a PBM binding z-score of 3.3.

Consider CCTGCTGGGCCAAGGTCATTGATCAGTCAAAGCA, for which the PBM binding z-score worked out at 2.22.

TCGAGTAGGTTACCAATGGGGCAGTCAGCTTTCT had a PBM binding z-score of -1.12.

As to AGTCTAAGTTCACTAGGTAACGTAAGATTCAGCT, the PBM binding z-score worked out at 0.878.

Take CAAACTAGGTGACGAAAGGTCAAAGTCGAATGAC: the PBM binding z-score is 1.33.

The sequence CCTTGTTGGTCAGGAGGTCACACACCGGATATGA registered a PBM binding z-score of 2.47.

As for ATCTCTAGGTAACAAGTCCAGTGAAAGAGAGGAC, the PBM binding z-score came to 0.64.

Sequence GCTAGTTGGTCAGTAAAAGGTCACACATCGGTCG yielded a PBM binding z-score of 1.84.

In the case of GGAACGAGGGCGTTCGAGTTGATAGCATGGCGAT, the PBM binding z-score was -1.11.

CTACCAAGGTGAACAACGTCGTTGATTACTATTC came in with a PBM binding z-score of 0.72.

With CGAACTAGGTCAGAACAGGACAGTGGAGGATGAT, the PBM binding z-score was determined as 0.46.

GCTGCTAGGTCTACTGATGGTCAGCTAAAGCTCG yielded a PBM binding z-score of -0.572.

With CAAACTAGGTCATGGTCAAAGTCGGTTTGTGCCA, the PBM binding z-score worked out at 1.5.

In turn, ATCGAAAGGCCGTGAGGTGAGTATACAGAAAGGC displayed a PBM binding z-score of 0.902.
